Source: PubChem
Hits are enriched below; roughly 3.9% of the tested compounds scored in any of these assays.
TGFb SMAD3 inh – TGF-b pathway inhibition | Potency, µM (titrated, usually from 46.1 µM), for the others: top-dose activity, negative = inhibition, hits mostly inhibitors | HepG2 CAGA-GFP TGF-b/SMAD3 reporter, GFP fluorescence, 18 h; TGF-beta stimulated, 500 pg/mL final | AID 588855 | 410,000 compounds, 1.2% hits; note: % is set by controls: 0 for no effect and ±100 for the full control effect; nearly all actives have a fitted effect of over 65% in size
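First, reporter cells (HEPG2 CAGA-GFP) rested 2 h at 37 degrees C. Next, compounds were pinned in and TGF-beta added to 500 pg/mL final. After 18 h, GFP was imaged per cell and summed per well.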
HT1080 IDH1KD tx – HT-1080 IDH1 knockdown cell toxicity (counter line) | HT-1080 IDH1 knockdown viability, ATP luminescence, 48 h | Potency, µM (highest dose often 46.1 µM), without a hit: top-dose activity, negative = toxicity, hits mostly cytotoxic | 360,000 compounds, 2% hits;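 note: 0% = DMSO wells and -100% = cell-free medium wells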
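Assay cells: HT-1080 with IDH1 knockdown, 750 per well, RPMI/5% FBS. Exposure: 48 h at 37 °C following 2 h pre-incubation. Read: CellTiter-Glo luminescence; fitted concentration-response, curve class assigned.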
ATXN2 expr inh – reduces ATXN2 reporter expression in HEK-293 cells. HEK-293 ATXN2-luciferase reporter, luminescence, 24 h. Potency, µM (series often up to 57 µM), inactives show at the top dose activity change, negative = inhibition, most hits filed as inhibitors. 360,000 compounds, 0.72% hits. AID 1745845; note: % is set by controls: 0 for no effect and ±100 for the full control effect; nearly all actives have a fitted effect of over 55% in size
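ATXN2-luciferase reporter cells (luciferase flanked by upstream and downstream ATXN2 gene portions) were treated 24 h at 37 °C with compounds at up to 57 uM. SteadyGlo luminescence gave expression; GF-AFC fluorescence gave viability.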
S2 tox – reduces viability in counter-screen for ATXN expression inhibitors | S2 cells (HEK-293 line with an ATXN2-luciferase reporter) viability, CellTiter-Fluor protease fluorescence, 24 h | Potency, µM (titrated, usually from 56.7 µM), most hits filed as cytotoxic | 400,000 compounds, 0.49% hits | AID 651635; note: nearly all actives have a fitted effect of over 40% in size
HT1080-NT tox – kills 2HG-producing HT-1080-NT fibrosarcoma cells; 360,000 compounds, 1.6% hits; HT-1080-NT fibrosarcoma viability, CellTiter-Glo ATP luminescence, 48 h; Potency, µM (titrated, usually from 46.1 µM), inactives show at the top dose activity, negative = less viability, hits mostly cytotoxic;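 note: NT is the 2HG producing partner of a matched IDH1 knockdown line; 0% = DMSO-treated cells and -100% = media-only wells without cells; nearly all actives have a fitted effect of over 55% in size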
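Fibrosarcoma NT cells, 750 per well in 5% FBS RPMI, were exposed to compound for 48 hours. Viability: CellTiter-Glo luminescence.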
HepG2 viability – counter-screen for TGF-b inhibitors: cytotoxicity in HepG2 cells | Potency, µM (titrated, usually from 46.1 µM), inactives show at the top dose activity change, negative = cytotoxicity, usual class: cytotoxic | AID 588856 | HepG2 CAGA-GFP viability, ATP luminescence, 18 h | 410,000 compounds, 0.76% hits
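CellTiter-Glo luminescence gave cytotoxicity after 18 hours at 37 degrees C. The cells were HepG2 CAGA-GFP in 1% FBS DMEM, stimulated with 500 pg/mL TGF-beta after compound addition. %Activity was normalised to no-cell wells (complete cell-killing) and DMSO (no toxicity), and curves were fitted and classified.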
The depositor's hits bear a star; i = inactive; ? = inconclusive; . = not tested or not shown. Calls come from the whole dose curve; as a rule, active = well fitted curve in the direction sought with a large enough effect; inconclusive = small, poorly fitted or top-dose-only effect, or another doubt; inactive = no such curve, though single readings can be large; an effect the other way counts as inactive or inconclusive. Potency is the fitted concentration of half-maximal effect.

SMILES	TGFb SMAD3 inh	HT1080 IDH1KD tx	ATXN2 expr inh	S2 tox	HT1080-NT tox	HepG2 viability
Cc1cc(/C=C2\SC(=Nc3ccc(F)cc3)NC2=O)c(C)n1-c1ccc(S(N)(=O)=O)cc1	?	5.2µM*	?	?	6.5µM*	25%
O=C1NC(=Nc2ccccc2Cl)S/C1=C\c1ccc(C(=O)O)cc1	-12%	2%	.	i	0%	-1%
CC(C)(C)n1ncc2c(=O)n(Cc3cccc(-c4cccs4)c3)cnc21	?	.	.	.	.	-17%
CCCOC(=O)c1c(NC(=O)c2cc3ccccc3c(=O)o2)sc2c1CCC(C)C2 (stereo unspecified)	?	.	1%	i	.	-21%
COc1ccc(C2=NOC(C(=O)NCc3ccc(F)cc3)C2)cc1OC (stereo unspecified)	?	1.1µM*	-13%	?	1.3µM*	-3%
COc1cc(NC(=O)CSc2nc(-c3cccs3)cc(C(F)(F)F)n2)cc(OC)c1OC	-2%	.	-4%	i	.	-3%
CCN(C(=O)CSc1nc2ccccc2nc1Cc1cccc(OC)c1)c1cccc(C)c1	16µM*	.	.	.	.	-10%
O=C(CCc1ccccc1)NCC(c1ccco1)N1CCc2ccccc21 (stereo unspecified)	?	5.2µM*	-10%	i	6.5µM*	-2%
O=C(Nc1cccc(O)c1)c1ccc([N+](=O)[O-])cc1Cl	1%	8%	53%	i	2%	1%
CCc1ccc(S(=O)(=O)/N=C2/C=C(Sc3ncn[nH]3)C(=O)c3ccccc32)cc1	1.4µM*	5.2µM*	16µM*	?	5.8µM*	2µM*
COc1cc(C=NCc2ccccc2)ccc1O	-4%	-3%	.	i	-6%	-1%
O=c1c(Cc2ccccc2)c(O)c2cccc3c4c(n1c23)CCCC4	14µM*	-16%	-6%	?	-21%	-34%
C/C=C(\C)C(=O)OC1[C@H](OC(C)=O)C2(CO)C(CC1(C)C)C1=CCC3C4(C)CCC(O[C@@H]5O[C@H](C(=O)O)[C@@H](O[C@@H]6O[C@H](CO)[C@@H](O)[C@H](O)[C@H]6O)[C@H](O)[C@H]5O[C@H]5O[C@H](CO)[C@@H](O)[C@H](O)[C@H]5O)[C@](C)(CO)C4CCC3(C)[C@]1(C)C[C@H]2O (stereo partly specified)	4.5µM*	.	8.9µM*	14µM*	.	-102%
COc1ccc2c(c1)CC(C(=O)NCCCN1CCN(c3ccc(F)cc3)CC1)CO2 (stereo unspecified)	-3%	.	-18%	i	.	-20%
COC1C=COC2(C)Oc3c(C)c(O)c4c(O)c(c(CN5CCN(C)CC5)c(O)c4c3C2=O)NC(=O)C(C)=CC=CC(C)C(O)C(C)C(O)C(C)C(OC(C)=O)C1C (stereo unspecified)	-9%	12%	15%	i	4%	8%
O=S(=O)(NCc1c(Cl)cccc1Oc1ccccc1)c1ccc(F)cc1	11µM*	3%	.	i	-2%	-45%
Cc1ccc(C(=O)/C=C\C(=O)c2ccc(C)cc2)cc1	?	?	-10%	i	-1%	-47%
COc1cccc(CNc2nc3cc(-c4ccccc4)sc3c(=O)n2C)c1OC	?	?	?	?	?	10µM*
COC1=C(Nc2ccc(O)cc2)C(=O)c2ccccc2C1=O	?	23µM*	-17%	?	10µM*	-84%
Cc1cccc(S(=O)(=O)Nc2ccc(-c3nc4ccc(C)cc4s3)cc2)c1	13µM*	-29%	85%	i	-28%	-62%
C/C(=N\NC(=S)Nc1ccc(F)cc1)C1CC1	?	11µM*	2%	i	8.9µM*	-46%
COc1ccccc1-c1ccnc(-n2ncc(C(=O)NCCc3ccccn3)c2C)n1	.	.	.	i	.	.
Cc1ccc2nc(-c3ccc(C#N)cc3)c(Cc3cccc(Cl)c3)n2c1	-12%	26µM*	-11%	i	?	-20%
COCCCN=C1NN=C(c2cc(C)n(Cc3ccco3)c2C)CS1	?	1.6µM*	0%	i	1.6µM*	-22%
CCNCc1cc(Cl)c(OCc2ccccc2)c(OCC)c1	?	?	?	i	16µM*	-44%
SMILES	TGFb SMAD3 inh	HT1080 IDH1KD tx	ATXN2 expr inh	S2 tox	HT1080-NT tox	HepG2 viability
Cc1cc(C(=O)c2ccc(C(C)(C)C)cc2)c(NC(=O)CCl)s1	16µM*	?	?	?	?	-102%
COc1ccc(CC(=O)Nc2ccc3nc(N4CCCCC4)cc(C)c3c2)cc1	?	.	-24%	i	.	-25%
OCCNc1c2ccccc2nc2c(F)c(F)c(F)c(F)c12	-25%	4.6µM*	7.5µM*	.	?	11%
CC(=O)Oc1c(C)cc(Cl)cc1C(=O)Nc1ccc([N+](=O)[O-])cc1Cl	?	1.2µM*	?	28µM*	?	-42%
CCOC(=O)c1ccc(N2C(=O)c3n[nH]c(-c4ccco4)c3C2c2ccc(F)cc2)cc1 (stereo unspecified)	?	.	?	?	.	22µM*
O=C(c1ccc(COc2ccc(Br)cc2)o1)N1N=C(C(F)F)CC1(O)C(F)F (stereo unspecified)	-5%	21µM*	-15%	?	?	-32%
COc1ccccc1-c1ccc(C(=O)NCCN2CCOCC2)c(N2CCN(c3ccccc3F)CC2)n1	.	.	.	i	.	.
COc1ccc(/C=C\C(=O)CC(O)(c2ccccc2)C(F)(F)F)cc1 (stereo unspecified)	?	11µM*	-20%	i	?	-100%
CC1CCCN(CCCOc2ccc(Br)cc2Cl)C1 (stereo unspecified)	2%	21µM*	-6%	i	16µM*	1%
COc1ccc(NC(=O)c2cccc(-c3ccc(O)cc3)c2)cn1	9%	2.1µM*	-7%	?	?	8%
CC[C@H](C)[C@@H](CN[C@H](CCCCNC)CNC)NCC1CCCC1	-24%	4%	10%	i	7%	1%
CC(C)N1CCN(c2ccc(OC[C@H]3CO[C@](Cn4cncn4)(c4ccc(Cl)cc4Cl)O3)cc2)CC1	?	?	?	?	?	13µM*
Cc1cccc(NC(=O)Nc2nnc(N(C)C3CCCCC3)s2)c1C	-9%	.	-4%	i	.	10%
Cc1ccc(C)c(CN2C(=O)c3ccccc3S(=O)(=O)c3ccc(C(=O)N(C)C4CCCCC4)cc32)c1	.	.	.	.	.	2%
